HT1080 IDH1KD tx: qHTS for induction of synthetic lethality in tumor cells producing 2HG: qHTS for the HT-1080-IDH1KD cell line. HT-1080 IDH1 knockdown viability, ATP luminescence, 48 h. Potency, µM (top dose mostly 46.1 µM), most hits filed as cytotoxic. 2% of 360,000 active
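In this qHTS, HT-1080 cells depleted of IDH1 are exposed for 48 h at 37 °C to compound titrations. Toxicity is scored from CellTiter-Glo luminescence, with DMSO as full viability and medium alone as none.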
TDP1 cell noCPT: qHTS for Inhibitors of human tyrosyl-DNA phosphodiesterase 1 (TDP1): qHTS in cells in absence of CPT; DT40 Tdp1-/- hTDP1 cells, no CPT, ATP luminescence, 48 h; Potency, µM (doses to about 46.2 µM), actives largely listed as inhibitors; 15% of 420,000 active; AID 686978, 2013; further: nearly all actives have a fitted effect of over 55% in size
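Chicken DT40 Tdp1-/- cells complemented with human TDP1, screened without camptothecin (DMSO vehicle only), 400 cells/well. Compounds pin-transferred, cells incubated at 37 °C for at least 48 hr. Growth read as ATP-dependent luminescence (CellTiter-Glo, 30 min at RT).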
DT40 TDP1 CPT: qHTS for Inhibitors of human tyrosyl-DNA phosphodiesterase 1 (TDP1): qHTS in cells in presence of CPT | chicken DT40 Tdp1-/-;hTDP1 cells + 20 nM CPT, ATP luminescence, 48 h | Potency, µM (top dose mostly 46.2 µM), most hits filed as inhibitors | 12% of 420,000 active | AID 686979, 2013; further: nearly all actives have a fitted effect of over 55% in size
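Chicken DT40 Tdp1-/- cells complemented with human TDP1, 400 cells/well, exposed to compounds plus 20 nM camptothecin for at least 48 h at 37 C; viability read as ATP content by CellTiter-Glo luminescence.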
uPA generation: qHTS for Inhibitors of Cell Surface uPA Generation | cell surface uPA generation assay, qHTS | 0.31% of 330,000 active | Potency, µM (highest dose often 38.3 µM), hits mostly inhibitors; active means well fitted inhibition curve with a large enough effect; inconclusive means small, poorly fitted or top-dose-only effect; inactive means no such curve, though single readings can be large or run the other way; tested in mouse RAW 264.7 cells; further: nearly all actives have a fitted effect of over 55% in size
IL-1B inflam inh: qHTS for Inhibitors of Inflammasome Signaling: IL-1-beta AlphaLISA Primary Screen; activity change, % at 57.5 µM; THP-1 LPS/ATP IL-1B secretion, AlphaLISA, 16 h; active compounds read low; 4.7% of 360,000 active; AID 743279, 2014; in the data active means activity change below about -50%; inconclusive means mostly about -30% to -49%
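Secreted IL-1B measured by AlphaLISA bead assay after 16 h compound exposure of THP-1 cells; compounds (final up to 57.5 uM) added 1 h before LPS (250 ng/mL) and ATP (1.25 mM) stimulation; lower signal means less secretion.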
HT1080NT lethal: qHTS for induction of synthetic lethality in tumor cells producing 2HG: qHTS for the HT-1080-NT fibrosarcoma cell line. Potency, µM (top dose mostly 46.1 µM), usual class: cytotoxic. AID 686970, 2013. HT-1080-NT fibrosarcoma viability, CellTiter-Glo ATP luminescence, 48 h. 1.6% of 360,000 active;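 further: NT is the 2HG producing partner of a matched IDH1 knockdown line; nearly all actives have a fitted effect of over 55% in size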
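Fibrosarcoma NT cells, 750 per well in 5% FBS RPMI, were exposed to compound for 48 hours. Viability: CellTiter-Glo luminescence.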
Of the large screens only hits and unclear results are named; the others gave an inactive call. In the library only some 19% were active in any assay of this set; here they are far more common. Unless noted, the call rests on the fitted dose curve; in most records, active means well fitted curve in the direction sought with a large enough effect; inconclusive means small, poorly fitted or top-dose-only effect, or another doubt; inactive means no such curve, though single readings can be large; an effect the other way counts as inactive or inconclusive.

COC(=O)C1=C(c2cc3ccccc3o2)C[C@@H]2CC[C@H]1N2C(=O)NCc1ccc(C(F)(F)F)cc1	HT1080 IDH1KD tx inconclusive, DT40 TDP1 CPT inconclusive, uPA generation inconclusive, IL-1B inflam inh inconclusive, HT1080NT lethal 21µM (no result: TDP1 cell noCPT)
COc1ccc(N/N=C/c2c(O)n(-c3ccc(C)c(C)c3)c(=O)[nH]c2=O)cc1	HT1080 IDH1KD tx inconclusive, TDP1 cell noCPT 29.1µM, DT40 TDP1 CPT inconclusive, HT1080NT lethal inconclusive
C[C@@]12C(=O)N(Cc3ccco3)CC(=O)N1[C@H]1c3ccccc3OC[C@@H]1[C@@H]2c1ccccc1	TDP1 cell noCPT inconclusive, DT40 TDP1 CPT inconclusive
C=C[C@@]12CN(C)[C@H]3[C@H]1[C@@]1(C(=O)Nc4ccccc41)C1CC2[C@@H]3CO1	none
Cc1ccc(NC(=O)c2snnc2C)cc1Cl	none
c1cc2n(c1)-c1c(ccc3c1OCO3)CNC2c1ccc2c(c1)OCO2 (stereo not given)	HT1080 IDH1KD tx inconclusive, TDP1 cell noCPT 13µM, DT40 TDP1 CPT inconclusive, HT1080NT lethal inconclusive
CN1C(=O)/C(=C\c2ccc(N3CCCCC3)o2)C(=O)NC1=S	TDP1 cell noCPT inconclusive, IL-1B inflam inh inconclusive
CCOC(=O)c1ccc(N=C(CC)c2c(O)n(C)c(=O)n(C)c2=O)cc1	TDP1 cell noCPT 18µM, DT40 TDP1 CPT inconclusive
O=C(COc1ccccc1)Nc1nc2cc3c(cc2s1)OCO3	HT1080 IDH1KD tx inconclusive, DT40 TDP1 CPT inconclusive, uPA generation inconclusive, HT1080NT lethal inconclusive
O=C(Nc1ccccc1)N1Cc2ccccc2-n2nncc2C1	none
CCOc1cc2c(cc1OCC)-n1cccc1C(c1c(O)cccc1OC)NC2 (stereo not given)	HT1080 IDH1KD tx 21µM, TDP1 cell noCPT 10µM, DT40 TDP1 CPT 13µM, IL-1B inflam inh -68, HT1080NT lethal 21µM
Clc1ccc(C2(Cn3cncn3)OCCO2)c(Cl)c1	none (no result: HT1080 IDH1KD tx, uPA generation, IL-1B inflam inh, HT1080NT lethal)
CC(=O)c1cc(C#N)c(N2CCN(C)CC2)nc1C	none
COc1cc(/C=C2\C(=O)NC(=O)N(c3ccccc3)C2=O)c([N+](=O)[O-])cc1OC	none
OCC(Br)CBr (stereo not given)	none
Cc1ccccc1OP(=O)(Oc1ccccc1C)N1CCOCC1	TDP1 cell noCPT inconclusive, DT40 TDP1 CPT inconclusive (no result: uPA generation)
Cc1ccc(S(=O)(=O)N2Cc3ccccc3-n3nncc3C2)cc1	TDP1 cell noCPT inconclusive, DT40 TDP1 CPT inconclusive
COC(=O)N1C(=O)[C@@](Cc2ccccc2)(c2ccccc2)N1C(=O)OC	TDP1 cell noCPT 18µM, DT40 TDP1 CPT inconclusive, uPA generation inconclusive, IL-1B inflam inh -95
CN1CC(CO)=C[C@H]2c3cccc4[nH]cc(c34)C[C@H]21	none (no result: HT1080 IDH1KD tx, uPA generation, IL-1B inflam inh, HT1080NT lethal)
COC(=O)C1=C(c2ccc(-c3ccccc3)c(F)c2)C[C@@H]2CC[C@H]1N2C(=O)N1CCC(C)CC1	HT1080 IDH1KD tx inconclusive, TDP1 cell noCPT 4.6µM, DT40 TDP1 CPT 7.3µM, HT1080NT lethal inconclusive
CC1(C)C(C(=O)N2CCN(c3ccc(Cl)cc3)CC2)C1(C)C	TDP1 cell noCPT 18µM, DT40 TDP1 CPT inconclusive
O=C(C[C@H]1C/C=C\C[C@H](NC(=O)OCC2c3ccccc3-c3ccccc32)C(=O)O[C@H](c2ccccc2)CNC1=O)N[C@H](CO)Cc1ccccc1	HT1080 IDH1KD tx 14.6µM, TDP1 cell noCPT 3.66µM, DT40 TDP1 CPT 3.26µM, HT1080NT lethal 11.6µM
Cc1[nH]c2ccc(OCc3ccccc3)cc2c1CCN	TDP1 cell noCPT 13µM, DT40 TDP1 CPT 15µM (no result: IL-1B inflam inh)
CCCCC(=O)N1CCCC(c2nc(-c3cccc(OC)c3)no2)C1 (stereo not given)	TDP1 cell noCPT 14.6µM, DT40 TDP1 CPT inconclusive, uPA generation inconclusive
